A short description of experiment [1]: Viability qHTS for spleen associated tyrosine kinase inhibitor (SYKi) naive MV4-11 cells (AID 1963823). Further: nearly all actives have a fitted effect of over 40% in size. In a few lines:
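Cells: MV4-11, SYK inhibitor naive, 500 per well. Treatment: library compounds, 72 hr, 37 C, 5% CO2. Read-out: CellTiter-Glo luminescence after 10 min RT.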
(In general: Quantitative high-throughput screening tests each substance at several concentrations.)

Experiment [2] is described as follows: Viability qHTS for spleen associated tyrosine kinase inhibitor (SYKi) drug resistant MV4-11 cells (AID 1963824). Further: nearly all actives have a fitted effect of over 35% in size. In a few lines:
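SYK-inhibitor-resistant MV4-11 AML cells were seeded at 500 per well onto compound and cultured 72 hours (37 °C, 5% CO2). CellTiter-Glo was then added, and after 10 min at room temperature, luminescence gave viability.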

Results filed as inconclusive are left out. A number with no mark means an inactive call. Activity calls are given as the source filed them. The call rests on the fitted dose curve; in most records, active means well fitted cell-killing curve with a large enough effect; inconclusive means small, poorly fitted or top-dose-only effect, or effect the other way; inactive means no such curve, though single readings can be large or run the other way.
Potency means the concentration at half of the fitted maximal effect.

`CC12CC34CC(O)C5C(CO)(CO)CC(=O)CC5(C)C3CC1C2C4` (configuration not stated): the Potency result in experiment [1] and in experiment [2] was “inactive” in each case.
In the case of `COC(=O)C1=CO[C@@H](O[C@@H]2O[C@H](CO)[C@@H](O)[C@H](O)[C@H]2O)[C@H]2[C@@H]1C=C[C@]21C=C([C@H](C)OC(=O)/C=C/c2ccc(O[C@@H]3O[C@H](CO)[C@@H](O)[C@H](O)[C@H]3O)cc2)C(=O)O1`, the Potency result in experiment [1] and in experiment [2] was “inactive” in each case.
For `CC12CC34C=CC(=O)C(C)(CCC(=O)O)C3C(CC1C4)O2` (configuration not stated), the Potency entry in experiment [1] and in experiment [2] was “inactive” each time.
For the compound `CC12CCC(OC3OC(CO)C(O)C(OC4OC(CO)C(O)C(O)C4O)C3O)CC1CCC1C2CCC2(C)/C(=C3/COC(=O)C3)CCC12O` (configuration not stated), the Potency entry in experiment [1] and in experiment [2] was “inactive” throughout.
As to `Fc1ccc(N2CCCCC2)c(NC(=S)c2ccncc2)c1`, the Potency in experiment [1] was 11.6 µM (active); in experiment [2] it was 9.2 µM (active).
On to `C[C@@H]1O[C@@H](O[C@H]2[C@H](OC(=O)[C@]34CCC(C)(C)C[C@H]3C3=CCC5[C@@]6(C)C[C@@H](O)[C@@H](O[C@@H]7O[C@H](CO)[C@@H](O)[C@H](O)[C@H]7O)[C@@](C)(CO)C6[C@H](O)C[C@@]5(C)[C@]3(C)CC4)OC[C@H](O)[C@@H]2O)[C@H](O)[C@H](O[C@@H]2OC[C@](O)(CO)[C@H]2O)[C@H]1O[C@@H]1OC[C@@H](O)[C@H](O[C@H]2O[C@H](C)[C@@H](O)[C@H](O)[C@@H]2O)[C@H]1O` (some centres not stated), for which the viability (% of control) in experiment [1] was 80.1% [at 9.25 µM]. Moreover, in experiment [2], the viability, % of control is 86.5% [at 9.25 µM].
Take `C[C@@H]1O[C@@H](O[C@H]2[C@H](O[C@H]3[C@H](O[C@H]4CC[C@@]5(C)C(CC[C@]6(C)C5CC=C5[C@@H]7CC(C)(C)C[C@@H](O)[C@]7(C)CC[C@]56C)[C@@]4(C)CO)O[C@H](C(=O)O)[C@@H](O)[C@@H]3O)O[C@H](CO)[C@H](O)[C@@H]2O)[C@H](O)[C@H](O)[C@H]1O` (some centres not stated): the viability (% of control) in experiment [1] is 74.1% [at 9.25 µM]. Besides, the viability, % of control in experiment [2] is 80.3% [at 9.25 µM].
As for `C=CC1(C)C=C2C(=O)CC3C(C)(C)CCCC3(C(=O)O)C2(O)CC1` (configuration not stated), the Potency result in experiment [1] and in experiment [2] was “inactive” each time.
As for `CC(=O)Nc1cccc2c1c(Sc1ccc(Cl)cc1)c(C)n2CC(=O)O`, the Potency entry in experiment [1] and in experiment [2] was “inactive” each time.
Consider `CSCC[C@H](NC(=O)[C@H](CCSC)NC(=O)CNC(=O)[C@H](Cc1ccc(O)cc1)NC(=O)[C@H](Cc1ccccc1)NC(=O)[C@H](CCCN=C(N)N)NC(=O)[C@H](CC(=O)O)NC(=O)[C@@H]1CCCN1C(=O)[C@H](CC(=O)O)NC(=O)[C@@H]1CCCN1C(=O)[C@@H]1CCCN1C(=O)[C@@H](N)CC(=O)O)C(N)=O`, for which the Potency result in experiment [1] and in experiment [2] was “inactive” each time.
Regarding `C[C@@H]1O[C@@H](O[C@H]2[C@H](OC(=O)[C@]34CCC(C)(C)C[C@H]3C3=CCC5[C@@]6(C)CC[C@H](O[C@@H]7O[C@H](C(=O)O)[C@@H](O)[C@H](O)[C@H]7O[C@@H]7O[C@H](CO)[C@H](O)[C@H](O)[C@H]7O)[C@@](C)(C=O)C6CC[C@@]5(C)[C@]3(C)C[C@H]4O)O[C@H](C)[C@H](O[C@@H]3O[C@H](C)[C@H](O)[C@H](O)[C@H]3O)[C@@H]2O)[C@H](O)[C@H](O)[C@H]1O[C@@H]1OC[C@@H](O)[C@H](O[C@@H]2O[C@H](CO)[C@@H](O)[C@H](O)[C@H]2O)[C@H]1O` (some centres not stated), in experiment [1], the viability (% of control) was 5.74% [at 4.97 µM]. For the same compound, in experiment [2], the viability, % of control was 5.67% [at 4.97 µM].
With `O=C1C(Cc2ccc(O)cc2)N2C(=O)CCN(C(=O)NCc3ccccc3)C2CN1Cc1cccc2ccccc12` (configuration not stated), the Potency in experiment [1] was 1.46 µM (active); in experiment [2] it was 1.84 µM (active).
Regarding `CC(C)CC(=O)O[C@@H]1OC=C(CO[C@@H]2O[C@H](CO)[C@@H](O)[C@H](O)[C@H]2O)[C@H]2[C@@H]3O[C@H]3[C@@](O)(CO)[C@@H]12`, the Potency entry in experiment [1] and in experiment [2] was “inactive” in each case.
In the case of `C=CC(C)(O)CC/C=C(\C)C(=O)OCC1OC(OC2CCC3(C)C(CCC4(C)C3CC=C3C5CC(C)(C)C(O)CC5(C(=O)O)CCC34C)C2(C)C)C(O)C(OC2OC(CO)C(O)C(OC3OC(CO)C(O)C(OC4OC(COC5OC(CO)C(O)C(O)C5O)C(O)C(O)C4O)C3O)C2O)C1O` (configuration not stated), the viability (% of control) in experiment [1] is 99.5% [at 9.25 µM]. For the same compound, the viability, % of control in experiment [2] was 108% [at 9.25 µM].
In the case of `OCCc1ccc(O[C@@H]2O[C@H](CO)[C@@H](O)[C@H](O)[C@H]2O)c(O)c1`, the Potency entry in experiment [1] and in experiment [2] was “inactive” throughout.
As for `CSc1cc2c(s1)c1cnn(Cc3ccccc3F)c(=O)c1n2C`, the Potency result in experiment [1] and in experiment [2] was “inactive” each time.
Turning to `CC1(C)CC2C3=CCC4C5(C)CCC(OC6OC(CO)C(O)C(OC7OC(CO)C(O)C(OC8OC(CO)C(O)C(OC9OC(COC%10OC(CO)C(O)C(O)C%10O)C(O)C(O)C9O)C8O)C7O)C6O)C(C)(C)C5CCC4(C)C3(C)CCC2(C(=O)O)CC1O` (configuration not stated), the viability (% of control) in experiment [1] is 81.7% [at 9.25 µM]. In addition, in experiment [2], the viability, % of control is 99.5% [at 9.25 µM].
As to `CC(=O)OC/C(=C/C(=O)O)CC[C@@H]1C(C)=CC(=O)[C@@H]2C(C)(C)CCC[C@@]12C`, the Potency result in experiment [1] and in experiment [2] was “inactive” throughout.
Turning to `C[C@@H]1CN(CCCn2c3ccccc3c3ccccc32)C[C@H](C)N1`, the values for the Potency in experiment [1] and in experiment [2] were 23.7 µM (active) and 26.6 µM (active), respectively.
The corresponding values for `O=C(NCc1ccc(OC(F)(F)F)cc1)C1c2ccccc2C(=O)N1C1CCOCC1` (configuration not stated) are “inactive” and “inactive”.
For `CC1=C(C(=O)O)/C(=C\CO[C@@H]2O[C@H](CO)[C@@H](O)[C@H](O)[C@H]2O)C(OC(=O)/C=C\c2ccc(O)cc2)C1` (some centres not stated), in that order: “inactive” and “inactive”.

(Values after PubChem BioAssay (NCATS).)
